Screens deposited in PubChem BioAssay by several laboratories.
Shown are actives, neighbours in structure and some others; about 1.8% of the full set was active somewhere.
PriA SSB inh: blocks PriA binding to SSB C-terminal tail. AlphaScreen SSBct-PriA binding, biotinylated peptide. inhibition, % at 33 µM. actives 0.6% (n = 430,000); in the data active = inhibition mostly above about 37%, no sharp cut-off; inactive = mostly below about 20%
Sa ugtP lethal: kills S. aureus RN4220 lacking UgtP; S. aureus RN4220 ugtP deletion, OD600 growth, 16 h; growth inhibition, % (concentration not given with the values); actives 0.54% (n = 330,000); AID 1259309; in the data active = growth inhibition above about 68%
Mtb hypoxia inh: Mtb hypoxia fluorescent reporter inhibition. actives 0.1% (n = 300,000). M. tuberculosis hypoxia-regulated fluorescent reporter, fluorescence. fluorescence inhibition, % (concentration not given with the values). AID 1159583; in the data active = fluorescence inhibition mostly above about 23%, no sharp cut-off; inactive = mostly below about 17%
PfHsp40 rescue: rescue of PfHsp40-mediated yeast toxicity; actives 0.68% (n = 340,000); S. cerevisiae expressing PfHsp40, growth rescue, ATP luminescence; AID 504582; growth rescue, % at 12.5 µM; in the data active = growth rescue above about 28%, passing the limit was not always enough;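 also: yeast W303a lacking pdr1 and pdr3 grown in galactose medium; growth measured after three days at 30 °C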
DUSP3 inh: blocks human VHR1 dual specificity phosphatase; P51452; recombinant VHR phosphatase, pNPP absorbance; inhibition, % at 13.3 µM; actives 0.52% (n = 290,000); AID 1654; in the data active = inhibition above about 50%
Target sequence (P51452 whole entry, looked up): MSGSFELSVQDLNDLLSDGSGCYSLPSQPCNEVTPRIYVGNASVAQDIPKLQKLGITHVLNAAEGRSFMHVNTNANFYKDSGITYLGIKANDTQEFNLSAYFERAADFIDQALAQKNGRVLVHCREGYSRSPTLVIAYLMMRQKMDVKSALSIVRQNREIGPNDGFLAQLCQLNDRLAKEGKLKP
RN4220 kill: kills Staphylococcus aureus RN4220; actives 0.33% (n = 330,000); AID 1259311; S. aureus RN4220 growth, OD600, 16 h; inhibition, % (concentration not given with the values); in the data active = inhibition above about 85%
Large screens that a line does not name were inactive; ! = not active in a repeat.

Oc1ccc(N=Nc2c(O)ccc3ccccc23)cc1	Sa ugtP lethal 98, RN4220 kill 86
O=C(O)c1cccc(-n2c(/C=C/c3ccccc3)nc3ccccc3c2=O)c1	Sa ugtP lethal 100, RN4220 kill 97
COc1cc(N=Nc2ccccc2C(=O)O)ccc1O	Mtb hypoxia inh 48
Cc1ccc(C(CNC(=O)c2c(C)cc(C)cc2C)OCCO)cc1 (stereo unspecified)	none (no result: Sa ugtP lethal, Mtb hypoxia inh, PfHsp40 rescue, DUSP3 inh, RN4220 kill)
Cc1ccnc(NC(=O)CCS(=O)(=O)c2ccccc2)c1	none
COc1cccc(N2C(=O)NC(=O)/C(=C/c3ccc4c5c(cccc35)CC4)C2=O)c1	DUSP3 inh 51 (no result: PriA SSB inh, PfHsp40 rescue)
O=C(NCCn1nc(C2CC2)n(-c2ccccc2)c1=O)c1ccc(Cl)s1	none (no result: Sa ugtP lethal, Mtb hypoxia inh, PfHsp40 rescue, DUSP3 inh, RN4220 kill)
O=C(CNC(=O)N1CC(=O)Nc2ccccc21)Nc1ccccc1F	none
Cc1ccnc2c1ccc1c(C)ccnc12	PriA SSB inh 98.2, PfHsp40 rescue 81.5 (not shown: Mtb hypoxia inh, DUSP3 inh)
Cn1c(C=NNc2nc3ccccc3[nH]2)nc2ccccc21	none (no result: PfHsp40 rescue, DUSP3 inh)
Cc1ccc(C2(CCNCc3ccc(N(C)C)cc3)CCOC(C(C)C)C2)cc1 (stereo unspecified)	DUSP3 inh 57 (no result: Sa ugtP lethal, Mtb hypoxia inh, RN4220 kill)
Cc1cccc(-c2nc(CSc3nc4c(c(=O)[nH]3)CCC4)c(C)o2)c1	PriA SSB inh 96
Cc1cc(NC(=O)c2ncc(-c3ccccc3)o2)n(-c2ccccc2)n1	none (no result: Sa ugtP lethal, Mtb hypoxia inh, PfHsp40 rescue, DUSP3 inh, RN4220 kill)
Cc1oc2c(c1C(=O)NCc1cccnc1)C(=O)c1ccccc1C2=O	RN4220 kill 91 (no result: PfHsp40 rescue)
COc1ccc2c(c1)-c1c(sn(-c3ccccc3)c1=S)C(C)(C)N2	none
Cc1cc(=O)[nH]c(SCC(=O)O)n1	none (no result: Sa ugtP lethal, Mtb hypoxia inh, PfHsp40 rescue, DUSP3 inh, RN4220 kill)
COc1ccc2c(COC(=O)CNC(=O)C34CC5CC(CC(C5)C3)C4)cc(=O)oc2c1	DUSP3 inh 51.3
CCOC(=O)c1ccc(NC(=O)CSc2c(-c3ccccc3)[nH]c3ccccc23)cc1	none (no result: Sa ugtP lethal, Mtb hypoxia inh, PfHsp40 rescue, DUSP3 inh, RN4220 kill)
Brc1ccc(CSc2nccn2-c2ccccc2)cc1	PriA SSB inh 59.2 (no result: Mtb hypoxia inh)
Cc1onc(-c2c(Cl)cccc2Cl)c1C(=O)N/N=C(\N)COc1ccc(Cl)cc1	PfHsp40 rescue 599 (no result: PriA SSB inh, Sa ugtP lethal, Mtb hypoxia inh, RN4220 kill)
O=C(COc1ccccc1)Nc1nc2c(s1)-c1cccc3cccc-2c13	PriA SSB inh 42.0 (no result: Sa ugtP lethal, Mtb hypoxia inh, PfHsp40 rescue, DUSP3 inh, RN4220 kill)
FC(F)(F)c1nnc(Nc2ccc(Cl)cc2)s1	none
CCC(=O)Nc1ccc(S(=O)(=O)Nc2ccc3c(c2)NC(=O)C(C)(C)CO3)c(C)c1	none (no result: Sa ugtP lethal, Mtb hypoxia inh, PfHsp40 rescue, DUSP3 inh, RN4220 kill)
Cn1cccc1C(O)CNC(=O)c1ccccc1S(=O)(=O)C(F)F (stereo unspecified)	none (no result: Sa ugtP lethal, Mtb hypoxia inh, PfHsp40 rescue, DUSP3 inh, RN4220 kill)
O=C(Cc1csc(Nc2cccc(Cl)c2)n1)NCc1ccncc1	none (no result: Sa ugtP lethal, Mtb hypoxia inh, PfHsp40 rescue, DUSP3 inh, RN4220 kill)
Cn1cccc1C(O)CCNC(=O)c1ccc(Cl)s1 (stereo unspecified)	none (no result: Sa ugtP lethal, Mtb hypoxia inh, PfHsp40 rescue, DUSP3 inh, RN4220 kill)
CN(C)CCSc1nc2cc(S(=O)(=O)N3CCCCC3)ccc2o1	Mtb hypoxia inh 35 (no result: DUSP3 inh)
Cc1ccc(Cl)cc1S(=O)(=O)Nc1ccc2c(c1)OCC(C)(C)C(=O)N2	none (no result: Sa ugtP lethal, Mtb hypoxia inh, PfHsp40 rescue, DUSP3 inh, RN4220 kill)
O=C(O)CCCCCN1C(=O)/C(=C/c2cn(-c3ccccc3)nc2-c2cccs2)SC1=S	none (no result: DUSP3 inh)
Cn1c(N=Nc2ccccc2)nc2ccccc21	none
COc1ccc2c(c1)c1nnc(SCC(=O)N3C(C)CCCC3C)nc1n2C (stereo unspecified)	none
CCOC(=O)c1cc(C)nc(SC)c1C#N	none
O=C(NCC(c1ccco1)N1CCCCC1)C(c1ccccc1)c1ccccc1 (stereo unspecified)	none
O=C(CSc1ccc2nnc(-c3ccncc3)n2n1)Nc1ccc(Br)cc1	none (no result: Sa ugtP lethal, Mtb hypoxia inh, PfHsp40 rescue, DUSP3 inh, RN4220 kill)
Cc1ccc(NC(=S)N2CCC(NC(=O)c3ccc(C)cc3)CC2)cc1	none
O=C(Nc1ccc(C(=O)NCCCN2CCCCC2)cc1)C1=CSCCO1	DUSP3 inh 56.7
CCOc1ccc(Oc2cc(NC(=O)c3ccco3)cc([N+](=O)[O-])c2)cc1	none
CCCCc1ccc(NC(=O)CCc2csc(NC(=O)c3ccccc3)n2)cc1	none (no result: Sa ugtP lethal, Mtb hypoxia inh, PfHsp40 rescue, DUSP3 inh, RN4220 kill)
O=C1CN(CC(=O)N2CCOCC2)c2ccccc2O1	none (no result: PriA SSB inh, Sa ugtP lethal, Mtb hypoxia inh, PfHsp40 rescue, RN4220 kill)
Clc1cccc(CSc2nccn2-c2ccccc2)c1	PriA SSB inh 52.7 (no result: Mtb hypoxia inh)
CCC(=O)OCCNc1cc(SCCC(=O)OC)c2nonc2c1[N+](=O)[O-]	none
O=C(NCc1cncc(-c2ccsc2)c1)C1(c2ccccc2)CCOCC1	none (no result: Sa ugtP lethal, Mtb hypoxia inh, PfHsp40 rescue, DUSP3 inh, RN4220 kill)
